Data as given in PubChem BioAssay AID2606 (The Scripps Research Institute Molecular Screening Center, 2010).
Hit rate of the full screen: of about 320,000 compounds, about 160 (0.05%) were called active. Rule as the data show it: active = inhibition above about 38%; inactive = the rest. The entries come from a sample that favours actives as a whole.

target: Serine protease Rv3671c (Mycobacterium tuberculosis (strain ATCC 25618 / H37Rv)) (UniProt P9WHR9); experiment: inhibition of M. tuberculosis membrane protease Rv3671c – biochemical, fluorescence polarization, M. tuberculosis H37Rv, primary screen (AID 2606); conditions: at 5.96 µM; hits give high values;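 also: extracellular domain of Rv3671c used as enzyme; 0% = enzyme with DMSO and 100% = no enzyme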
Sequence (P9WHR9 whole entry, looked up, the tested form may be a part): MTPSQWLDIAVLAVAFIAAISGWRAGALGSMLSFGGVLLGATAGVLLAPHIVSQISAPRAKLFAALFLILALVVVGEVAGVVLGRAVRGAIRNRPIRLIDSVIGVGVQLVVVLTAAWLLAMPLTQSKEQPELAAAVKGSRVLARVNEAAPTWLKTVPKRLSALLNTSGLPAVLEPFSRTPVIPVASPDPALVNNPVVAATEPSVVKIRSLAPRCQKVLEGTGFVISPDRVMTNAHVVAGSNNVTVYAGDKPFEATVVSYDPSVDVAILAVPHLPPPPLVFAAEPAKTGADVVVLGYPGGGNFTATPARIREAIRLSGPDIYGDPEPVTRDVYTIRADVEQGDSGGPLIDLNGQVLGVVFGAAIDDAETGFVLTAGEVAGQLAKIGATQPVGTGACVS

SMILES	inhibition
Cn1nnnc1SCC(=O)NNC(=O)c1ccc(Br)cc1	-1.13% (inactive)
COP1(=O)C[C@@H](O)[C@@H](O)[C@@H](COCc2ccccc2)O1 (stereo partly drawn)	-2.74% (inactive)
CCC(=NC1CC(C)(C)NC(C)(C)C1)C1=C(O)CC(C)(C)CC1=O	-1.22% (inactive)
COc1cc(C(=O)NCc2ccncc2)cc(Br)c1OCc1ccccc1	-8.67% (inactive)
Cc1ccccc1CCN(CC(=O)NC1CCCCC1)C(=O)c1csnn1	-0.33% (inactive)
CCc1nc2ccc(C(=O)N3CCN(c4cccc(Cl)c4)CC3)cc2nc1CC	0.29% (inactive)
O=C(COC(=O)c1cc(=O)[nH]c2ccccc12)Nc1nc(-c2cccc(Br)c2)cs1	-76% (inactive)
COCCOC(=O)c1sc(=S)n(CCOC)c1N	40% (active)
COc1ccc(/C=C/C(=O)NC(=S)NN2CCCCC2c2cccnc2)cc1 (stereo not drawn)	-0.41% (inactive)
COC(=O)C1=C(C)N(C(C)c2ccccc2)C(=O)/C1=C\c1ccco1 (stereo not drawn)	4.05% (inactive)
COc1ccc(NC(=O)C2C3CCC(O3)C2C(=O)O)cc1OC (stereo not drawn)	-2.75% (inactive)
COc1cccc(C2SCC(=O)N2c2cccc(C)c2)c1OC (stereo not drawn)	0.16% (inactive)
CC1CCC(CN2CCN=C2N(C)C)CC1 (stereo not drawn)	-3.89% (inactive)
O=[N+]([O-])c1ccc2nc(-c3ccccn3)[nH]c2c1	4.37% (inactive)
COCc1c(C(=O)OCC(=O)Nc2ccc(OC(F)F)cc2)oc2ccccc12	-1.7% (inactive)
COc1ccc(C(=O)OC(C)C(=O)NC2CCCC2)cc1S(=O)(=O)N1CCOCC1 (stereo not drawn)	-4.37% (inactive)
COc1ccc(C(=O)c2c3ccc([N+](=O)[O-])cc3[n+]([O-])n2CCCN)cc1	-2.98% (inactive)
O=C(O)C1=NN(c2c(F)c(F)cc(F)c2F)C(=O)CC1	-8.71% (inactive)
Cc1ccc(OCC(=O)c2cc(C)n(Cc3ccco3)c2C)c([N+](=O)[O-])n1	-2.09% (inactive)
COc1cccc(CNC(=O)Cn2c(=O)oc3cc(S(=O)(=O)N4CCCCC4)ccc32)c1	-26.5% (inactive)

SMILES	inhibition
COc1ccccc1OCCNCC(O)COc1cccc2[nH]c3ccccc3c12 (stereo not drawn)	-3.15% (inactive)
O=C(Nc1ccccc1C(=O)O)c1ccc(N2C(=O)C3CC=CCC3C2=O)cc1 (stereo not drawn)	-4.79% (inactive)
COc1ccccc1Nc1nnc(SC(C)C(=O)NC2CC2)s1 (stereo not drawn)	6.85% (inactive)
Cc1ccc(NC(=O)C2(N3CCC3=O)CCCCC2)cc1	3.63% (inactive)
CC(=O)Nc1c2c(nn1-c1ccc(C)cc1C)CS(=O)C2 (stereo not drawn)	-11.2% (inactive)
COc1ccccc1C(=O)Nc1ccc(OCC(=O)N2CCCCC2)cc1	-8.76% (inactive)
O=C(NCc1ccccc1)[C@@H]1CSC2c3ccccc3C(=O)N21 (stereo partly drawn)	5.62% (inactive)
CCCCCCCNc1nc(Cl)nc(NCCO)n1	1.57% (inactive)
O=C1c2ccccc2C(=O)N1CCC(O)C[N+](=O)[O-] (stereo not drawn)	-0.34% (inactive)
Cc1cc(C(=O)OC(C)C(=O)NC2CCCCC2C)c(C)o1 (stereo not drawn)	-0.91% (inactive)
CCCC(C)c1nnc(NC(=O)C2CC(=O)N(c3ccc(OCC)cc3)C2)s1 (stereo not drawn)	9.03% (inactive)
COCCN(C(=O)CSCc1ccc(C)cc1)c1c(N)n(CC(C)C)c(=O)[nH]c1=O	8.34% (inactive)
NS(=O)(=O)c1ccc(NC(=S)Nc2ccc(Br)c(Cl)c2)cc1	-3.02% (inactive)
CC(=O)N(C)c1ccc(NC(=O)Nc2cccc3ccccc23)cc1	1.7% (inactive)
C/C(=N\NC(=O)c1ccc(CSc2nc(C)cc(C)n2)cc1)C1CCCCC1	-1.11% (inactive)
Cc1ccccc1CSc1nnc(CCCCCNC(=O)OC(C)(C)C)o1	-2.88% (inactive)
C=CCOc1cccc(CNCc2cccnc2)c1	4.49% (inactive)
CCC(C)c1ccc(NC(=O)COC(=O)C2CCCC2)cc1 (stereo not drawn)	-4.19% (inactive)
CC(C)CC(COCc1ccc(Cl)cc1)N1CCN(C(=O)c2ccc(C(F)(F)F)cc2)CCC1=O (stereo not drawn)	-15.8% (inactive)
C/C(=N/NS(=O)(=O)c1ccccc1)c1ccc(NC(=O)C(F)(F)F)cc1	-8.65% (inactive)

SMILES	inhibition
COc1cc([N+](=O)[O-])cc([N+](=O)[O-])c1NC(=O)N1CCOCC1	0.53% (inactive)
O=C(NCc1ccc(Cl)cc1)c1cc2c(nc3sccn32)s1	-4.26% (inactive)
COc1ccc(NC(=O)c2cc([N+](=O)[O-])ccc2NC(=O)CNC2CCCCC2C)c(OC)c1 (stereo not drawn)	-11.9% (inactive)
O=C(CN1C(=O)NC2(CCCC2)C1=O)OCCOc1ccc(F)cc1	0.5% (inactive)
COC(C/C=C/C(=O)[C@@H](C)OCc1ccccc1)OC	-4.04% (inactive)
CC1(c2ccccc2)NC(=O)N(CC(=O)N2CC(=O)Nc3ccccc32)C1=O (stereo not drawn)	-3.96% (inactive)
CCN1CC=C2C(C#N)=C(N)C(C#N)(C#N)[C@H](c3ccoc3)[C@H]2C1	3.86% (inactive)
O=C(NCc1ccccc1)c1ccc(CNc2c(N3CCCC3)c(=O)c2=O)cc1	3.23% (inactive)
CSCc1ccc(C(=O)Nc2cc(C)cc(C)c2)cc1	6.14% (inactive)
C[C@@H]1NC(=O)[C@@]2(C)[C@@H](c3ccccc3)[C@H]3COc4ccccc4[C@@H]3N2C1=O	-7.74% (inactive)
Cc1onc(-c2c(F)cccc2Cl)c1C(=O)N(C)CC(=O)Nc1cccc(F)c1	2.86% (inactive)
c1ccc2[nH]c(-c3nc4ccccc4[nH]3)nc2c1	77.5% (active)
O=S(=O)(c1cc(Cl)ccc1Cl)N1CCN(Cc2ccco2)CC1	-5.87% (inactive)
C=CC(COCc1ccccc1)N(CC(=O)OC)S(=O)(=O)c1cc(Br)ccc1OC (stereo not drawn)	0.38% (inactive)
O=C1NC[C@@H](Cc2ccc(O)cc2)N(CCc2cccc(F)c2)C1=O	5.74% (inactive)
COc1ccc(CCNC(=O)C2CC3Cn4c(nc5cc(C)c(C)cc54)C3N2C)cc1 (stereo not drawn)	-15.6% (inactive)
CCOc1ccc(CN(C)C(=O)c2ccc(=O)[nH]c2)cc1	0.46% (inactive)
CC(C)n1c(O)c(N=Nc2ccccn2)c2ccccc21	3.27% (inactive)
